Our source for the outcome and AC50 values is PubChem BioAssay (EPA / NIEHS).

Read-out in assay [1]: Pyruvate Dehydrogenase Kinase 4 (PDK4), PDK4 (gene 5166)
The assay can be described thus: LTEA_HepaRG_PDK4: Life Technologies and Expression Analysis (LTEA) Assay for Pyruvate Dehydrogenase Kinase 4 (PDK4) using HepaRG (AID 2283525). To be noted: mRNA level, 48 h; actives raise or lower the signal. The method, boiled down:
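HepaRG cells plated 48 h, then switched to serum-free induction medium and exposed in duplicate for 48 h to 8 half-log concentrations from 100 uM in 0.5% DMSO. PDK4 mRNA measured by qRT-PCR, normalized to ACTB, GAPDH and POLR2A; bidirectional fit versus DMSO.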

Read-out in assay [2]: NAD(P)H dehydrogenase [quinone] 1 (NQO1), NQO1 (gene 1728)
In words: LTEA_HepaRG_NQO1: Life Technologies and Expression Analysis (LTEA) Assay for NAD(P)H dehydrogenase [quinone] 1 (NQO1) using HepaRG (AID 2283526). Conditions: mRNA level, 48 h; actives raise or lower the signal. In a few lines:
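Differentiated HepaRG cells, plated 48 h and then switched to serum-free induction medium, were exposed in duplicate for 48 h to 8-point half-log concentrations up to 100 uM in 0.5% DMSO. mRNA measured by qRT-PCR, normalized to ACTB, GAPDH, POLR2A; bidirectional fit versus DMSO.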

Read-out in assay [3]: succinate dehydrogenase complex iron sulfur subunit B (SDHB), SDHB (gene 6390)
The assay can be described thus: LTEA_HepaRG_SDHB: Life Technologies and Expression Analysis (LTEA) Assay for succinate dehydrogenase complex iron sulfur subunit B (SDHB) using HepaRG (AID 2283528). Conditions: mRNA level, 48 h; actives raise or lower the signal. In a few lines:
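A human HepaRG culture in serum-free induction medium received test chemicals for 48 h over an eight-point range capped at 100 uM. SDHB expression change was quantified by qRT-PCR.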

Read-out in assay [4]: Signal transducer and activator of transcription 3 (Homo sapiens) (UniProt P40763)
In words: LTEA_HepaRG_STAT3: Life Technologies and Expression Analysis (LTEA) Assay for Signal transducer and activator of transcription (STAT3) using HepaRG (AID 2283529). Conditions: mRNA level, 48 h; actives raise or lower the signal. The method, boiled down:
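Differentiated HepaRG cells, serum-free induction medium, dosed 48 h in duplicate, 8 half-log concentrations from 100 uM in 0.5% DMSO. STAT3 mRNA by qRT-PCR, normalised to ACTB, GAPDH, POLR2A; bidirectional fit versus DMSO.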

Read-out in assay [5]: sulfotransferase 2A1 (SULT2A1), SULT2A1 (gene 6822)
In words: LTEA_HepaRG_SULT2A1: Life Technologies and Expression Analysis (LTEA) Assay for sulfotransferase 2A1 (SULT2A1) using HepaRG (AID 2283531). To be noted: mRNA level, 48 h; actives raise or lower the signal. In a few lines:
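Cells were plated and cultured 48 h, switched to serum-free induction medium, then dosed in duplicate for 48 h (8 concentrations, max 100 uM). RNA was isolated and SULT2A1 expression measured by qRT-PCR; gain or loss of signal fitted relative to DMSO.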

Read-out in assay [6]: Transforming Growth Factor (TGFA), TGFA (gene 7039)
In words: LTEA_HepaRG_TGFA: Life Technologies and Expression Analysis (LTEA) Assay for Transforming Growth Factor (TGFA) using HepaRG (AID 2283532). To be noted: mRNA level, 48 h; actives raise or lower the signal. The method, boiled down:
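Differentiated HepaRG cells exposed 48 hours in serum-free induction medium, 0.5% DMSO vehicle, 8-point half-log series from 100 uM, in duplicate. TGFA mRNA by TaqMan qRT-PCR, normalised to ACTB, GAPDH, POLR2A; bidirectional fit versus DMSO.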

Read-out in assay [7]: Transforming Growth Factor (TGFB1), TGFB1 (gene 7040)
In words: LTEA_HepaRG_TGFB1: Life Technologies and Expression Analysis (LTEA) Assay for Transforming Growth Factor (TGFB1) Transporter using HepaRG (AID 2283533). Conditions: mRNA level, 48 h; actives raise or lower the signal. The method, boiled down:
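Expression change of TGFB1 in human HepaRG cells is measured after a 48 h chemical exposure, up to 100 uM in 0.5% DMSO vehicle. Curves are fitted in both directions relative to the DMSO baseline.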

Read-out in assay [8]: Tumor necrosis factor receptor 1 (TNFRSF1A), TNFRSF1A (gene 7132)
In words: LTEA_HepaRG_TNFRSF1A: Life Technologies and Expression Analysis (LTEA) Assay for Tumor necrosis factor receptor 1 (TNFRSF1A) using HepaRG (AID 2283535). Conditions: mRNA level, 48 h; actives raise or lower the signal. The method, boiled down: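 Expression of TNFRSF1A in human HepaRG liver cells was measured by qRT-PCR 48 h after chemical dosing (maximum 100 uM). Bidirectional curve fitting used 0.5% DMSO as baseline.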

Read-out in assay [9]: Thyroid Hormone Responsive (THRSP), THRSP (gene 7069)
The assay can be described thus: LTEA_HepaRG_THRSP: Life Technologies and Expression Analysis (LTEA) Assay for Thyroid Hormone Responsive (THRSP) using HepaRG (AID 2283536). Conditions: mRNA level, 48 h; actives raise or lower the signal. The method, boiled down:
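Differentiated HepaRG cells treated 48 h in serum-free induction medium with 8 half-log concentrations up to 100 uM (0.5% DMSO), duplicates. THRSP mRNA by TaqMan qRT-PCR normalised to ACTB, GAPDH, POLR2A; bidirectional fit versus DMSO.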

Read-out in assay [10]: Cellular tumor antigen p53 (Homo sapiens) (UniProt P04637)
In words: LTEA_HepaRG_TP53: Life Technologies and Expression Analysis (LTEA) Assay for Tumor Protein P53 (TP53) using HepaRG (AID 2283537). Conditions: mRNA level, 48 h; actives raise or lower the signal. The method, boiled down:
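Gain or loss of TP53 mRNA signal is scored relative to 0.5% DMSO after 48 h chemical treatment of HepaRG liver cells, tested in duplicate at eight half-log concentrations up to 100 uM.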

Read-out in assay [11]: UDP glucuronosyltransferase (UGT1A1), UGT1A1 (gene 54658)
In words: LTEA_HepaRG_UGT1A1: Life Technologies and Expression Analysis (LTEA) Assay for UDP glucuronosyltransferase (UGT1A1) using HepaRG (AID 2283538). To be noted: mRNA level, 48 h; actives raise or lower the signal. The method, boiled down: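 Differentiated human HepaRG cells in serum-free induction medium were exposed in duplicate for 48 h to eight half-log concentrations up to 100 uM in 0.5% DMSO. UGT1A1 mRNA was quantified by TaqMan qRT-PCR, normalized to ACTB, GAPDH and POLR2A, and fitted bidirectionally against DMSO.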

Read-out in assay [12]: UDP glucuronosyltransferase (UGT1A6), UGT1A6 (gene 54578)
In words: LTEA_HepaRG_UGT1A6: Life Technologies and Expression Analysis (LTEA) Assay for UDP glucuronosyltransferase (UGT1A6) using HepaRG (AID 2283539). Conditions: mRNA level, 48 h; actives raise or lower the signal. In a few lines:
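Endpoint is UGT1A6 transcript induction or loss in a human liver cell line, quantified by TaqMan qRT-PCR 48 h after dosing. Concentrations ran from 100 uM downward in half-log steps in 0.5% DMSO; activity was fitted in both directions versus vehicle.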

Read-out in assay [13]: X-box binding protein 1 (XBP1), XBP1 (gene 7494)
The assay can be described thus: LTEA_HepaRG_XBP1: Life Technologies and Expression Analysis (LTEA) Assay for X-box binding protein 1 (XBP1) using HepaRG (AID 2283540). Conditions: mRNA level, 48 h; actives raise or lower the signal. In a few lines:
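Human HepaRG monolayers receive test chemical for 48 h across an eight-point half-log series starting at 100 uM. XBP1 mRNA gain or loss is scored against DMSO by qRT-PCR.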

A short description of assay [14]: LTEA_HepaRG_LDH_cytotoxicity: Cytotoxicity Assessment in the Life Technologies and Expression Analysis (LTEA) Assay (AID 2283563; active = hit-call score of the fitted dose curve at least 0.9, where 1 is the maximum). The method, boiled down: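 Human HepaRG hepatic cells are treated with test chemicals for 48 h at up to 100 uM in 0.5% DMSO. Cytotoxicity is scored from medium LDH against the vehicle control.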
Assay [15] can be described thus: ATG_XTT_Cytotoxicity: Cytotoxicity Assessment in the Attagene TRANS-FACTORIAL HepG2 Assay (AID 2283584; active = hit-call score of the fitted dose curve at least 0.9, where 1 is the maximum). In a few lines: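 Transfect HepG2 with GAL4-UAS reporter units, dose compound, incubate 24 h, then measure viable cell number by XTT. Fit concentration response against DMSO baseline.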
Assay [16] is described as follows: TOX21_p53_BLA_p2_viability: Viability Assessment in the Tox21 HCT-116 p53 Agonism Beta-lactamase Assay, Phase 2 (AID 2283591; active = hit-call score of the fitted dose curve at least 0.9, where 1 is the maximum;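 note: compound exposure lasted 16 h at 37 °C; actives lower the ATP signal meaning cytotoxicity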). The method, boiled down:
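HCT116 p53-bla cells, 4000/well, dosed after 5 h plating (217-fold dilution of DMSO stocks) and incubated 16 h at 37C. Viability taken as cellular ATP by CellTiter-Glo luminescence after 30 min RT; signal loss marks cytotoxicity.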

Assay [17] addresses Cellular tumor antigen p53 (Homo sapiens) (UniProt P04637). In words: TOX21_p53_BLA_p2_ratio: Tox21 HCT-116 p53 Agonism Beta-lactamase Assay, Ratio, Phase 2 (AID 2283592; active = hit-call score of the fitted dose curve at least 0.9, where 1 is the maximum). In a few lines: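 An inducible beta-lactamase reporter in HCT116 cells signals p53 pathway activation. After 16 h chemical exposure at 37C, cells load CCF4-AM substrate for 2 h at room temperature; activity is the cleaved/uncleaved emission ratio relative to DMSO.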

Read-out in the next assay: TIMP1, TIMP1 (gene 7076)
In words: LTEA_HepaRG_TIMP1: Life Technologies and Expression Analysis (LTEA) Assay for TIMP1 using HepaRG (AID 2283534). Conditions: mRNA level, 48 h; actives raise or lower the signal. The method, boiled down: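 We dosed human liver HepaRG cultures for 48 hours with up to 100 uM test chemical and measured TIMP1 expression by qRT-PCR. Activity in either direction is fitted relative to the 0.5% DMSO vehicle.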

A short description of assay [18]: TOX21_p53_BLA_p3_viability: Viability Assessment in the Tox21 HCT-116 p53 Agonism Beta-lactamase Assay, Phase 3 (AID 2283593; active = hit-call score of the fitted dose curve at least 0.9, where 1 is the maximum;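 note: cells exposed to compound for 16 h before reading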). The method, boiled down: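 HCT116 cells, 4000/well, dosed 5 h after plating by pin transfer (217-fold dilution from DMSO stock) and incubated 16 h at 37C, 5% CO2. Viability read as ATP luminescence with CellTiter-Glo after 30 min at room temperature.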

Inconclusive results are not listed. Active and inactive are the calls of the source. Rule for the calls, unless noted: active = hit-call score of the fitted dose curve at least 0.9, where 1 is the maximum; inactive = score below 0.9.

Sequence of Signal transducer and activator of transcription 3 (Homo sapiens) (P40763 whole entry, looked up): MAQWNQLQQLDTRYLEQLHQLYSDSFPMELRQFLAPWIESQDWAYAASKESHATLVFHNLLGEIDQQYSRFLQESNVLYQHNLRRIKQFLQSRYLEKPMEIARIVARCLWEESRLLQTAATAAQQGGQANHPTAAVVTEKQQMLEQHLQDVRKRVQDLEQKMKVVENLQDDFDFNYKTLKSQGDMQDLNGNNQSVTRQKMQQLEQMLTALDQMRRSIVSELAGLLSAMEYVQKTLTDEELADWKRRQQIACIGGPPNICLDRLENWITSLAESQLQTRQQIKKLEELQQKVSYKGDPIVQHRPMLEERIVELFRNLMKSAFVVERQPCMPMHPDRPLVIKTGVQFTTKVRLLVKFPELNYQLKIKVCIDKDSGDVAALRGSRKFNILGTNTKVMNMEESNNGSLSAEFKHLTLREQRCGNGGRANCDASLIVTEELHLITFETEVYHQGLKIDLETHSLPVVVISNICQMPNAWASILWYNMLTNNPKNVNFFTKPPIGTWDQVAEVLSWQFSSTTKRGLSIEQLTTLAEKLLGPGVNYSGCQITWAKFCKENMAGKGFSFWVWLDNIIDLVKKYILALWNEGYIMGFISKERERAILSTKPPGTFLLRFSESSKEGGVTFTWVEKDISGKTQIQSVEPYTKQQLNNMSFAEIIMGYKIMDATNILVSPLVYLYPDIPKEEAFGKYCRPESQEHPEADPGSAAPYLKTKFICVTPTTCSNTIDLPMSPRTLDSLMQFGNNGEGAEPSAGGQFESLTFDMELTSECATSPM
Sequence of Cellular tumor antigen p53 (Homo sapiens) (P04637 whole entry, looked up): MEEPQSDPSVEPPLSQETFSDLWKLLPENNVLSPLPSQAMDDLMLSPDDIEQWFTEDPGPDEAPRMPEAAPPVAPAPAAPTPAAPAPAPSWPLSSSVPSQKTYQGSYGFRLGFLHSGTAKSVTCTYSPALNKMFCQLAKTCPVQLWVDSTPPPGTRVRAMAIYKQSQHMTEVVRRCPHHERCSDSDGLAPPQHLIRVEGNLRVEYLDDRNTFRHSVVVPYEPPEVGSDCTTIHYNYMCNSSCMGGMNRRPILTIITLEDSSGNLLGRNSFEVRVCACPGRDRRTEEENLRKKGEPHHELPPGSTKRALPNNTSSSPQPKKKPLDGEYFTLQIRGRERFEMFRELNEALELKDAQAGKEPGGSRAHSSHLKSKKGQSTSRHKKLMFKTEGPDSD

The AC50 is the concentration giving half of the maximal activity seen. Take `CCC1(c2ccccc2)C(=O)N=C(O)NC1=O` (centres undefined): the molecule was classed as inactive in assay [1], in assay [2], in assay [3], in assay [4], in assay [5] and in assay [6]. In addition, the molecule was called inactive in assay [7], in [8], in assay [9], in [10], in assay [12] and in assay [13]. The molecule was classed as inactive in [14], in assay [15], in assay [16] and in [17]. In assay [11], the AC50 is 50 µM (active).

Consider `CC(C)(C)c1ccc(O)cc1`, for which the molecule was called inactive in assay [1], in assay [2], in assay [3], in assay [4], in [5] and in [6]. The outcome in assay [7] is “inactive”; with TIMP1, TIMP1 (gene 7076), “inactive”; in assay [8] it was “inactive”; in [9], “inactive”; in assay [10], “inactive”; in [11], “inactive”. Besides, the result in assay [12] and in assay [13] was inactive.

On to `CCOC(=O)c1ccccc1C(=O)OCC`, for which the molecule was classed as inactive in assay [1], in [2], in assay [3], in [4], in [5] and in assay [6]. For the same molecule, the outcome in [7] was “inactive”; in the assay with TIMP1, TIMP1 (gene 7076) it was “inactive”; in assay [8], “inactive”; in assay [9] it was “inactive”; in assay [10], “inactive”; in [11], “inactive”. Further, the molecule was called inactive in assay [12], in assay [13], in [14], in assay [16], in assay [17] and in assay [18].
